In article PMC7862700, “An all-to-all approach to the identification of sequence-specific readers for epigenetic DNA modifications on cytosine”:

What was measured:
Assay in all cases: DAPPL (digital affinity profiling via proximity ligation, sequencing); 10 mM Tris-HCl pH 7.5, 50 mM NaCl, 1 mM DTT, 4% glycerol, room temperature, 30 min; GST-TFs on glutathione beads, 16-mer random dsDNA library, 0.1% formaldehyde crosslink after washing; high values mean tight binding
[1] = target: T1, FEV (Homo sapiens, UniProt Q99581 1-238); conditions: protein: recombinant; tags: N-terminal GST; dsDNA, one strand shown
T1 sequence: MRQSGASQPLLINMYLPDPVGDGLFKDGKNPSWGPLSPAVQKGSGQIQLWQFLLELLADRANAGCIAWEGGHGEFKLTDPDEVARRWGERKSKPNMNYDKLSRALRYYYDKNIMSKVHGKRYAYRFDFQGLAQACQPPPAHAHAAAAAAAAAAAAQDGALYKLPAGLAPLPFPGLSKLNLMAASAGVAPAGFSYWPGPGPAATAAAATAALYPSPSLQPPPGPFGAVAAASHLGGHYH
Summary of the method: (§1)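 Pools of DNA-barcoded human transcription factors, expressed in yeast as GST fusions on glutathione beads and combined with a tag-only sample, were incubated with 200 nmole of a 16-mer random double-stranded DNA library. Incubation took 30 min at room temperature in Tris/NaCl/DTT/glycerol buffer and was followed by washing, 0.1% formaldehyde crosslinking, proximity ligation (BsaI/T4 ligase, 1 h, 37 °C), PCR amplification and sequencing on an Illumina NextSeq500. Binding signal is the ratio of a hexamer's read frequency for a factor to its frequency for the tag-only sample.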

[2] = target: ETV5 (Homo sapiens, UniProt P41161 1-510); conditions: protein: recombinant; tags: N-terminal GST; dsDNA, one strand shown
ETV5, sequence (P41161 whole entry): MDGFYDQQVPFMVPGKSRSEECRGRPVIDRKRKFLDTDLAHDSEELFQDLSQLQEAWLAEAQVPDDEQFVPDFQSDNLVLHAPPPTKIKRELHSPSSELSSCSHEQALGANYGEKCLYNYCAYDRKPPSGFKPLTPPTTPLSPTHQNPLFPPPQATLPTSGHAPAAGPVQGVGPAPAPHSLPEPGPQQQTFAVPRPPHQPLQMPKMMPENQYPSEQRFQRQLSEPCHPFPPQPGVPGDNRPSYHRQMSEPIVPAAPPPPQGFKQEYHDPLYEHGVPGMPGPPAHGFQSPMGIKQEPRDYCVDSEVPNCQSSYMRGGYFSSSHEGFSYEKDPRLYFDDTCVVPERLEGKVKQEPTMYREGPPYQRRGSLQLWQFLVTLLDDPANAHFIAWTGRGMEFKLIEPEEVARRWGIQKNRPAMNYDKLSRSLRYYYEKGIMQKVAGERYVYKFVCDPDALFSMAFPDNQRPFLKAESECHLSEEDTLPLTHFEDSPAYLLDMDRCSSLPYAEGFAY
Summary of the method: as §1

[3] = target: HSF1 (Homo sapiens, UniProt Q00613 1-529); conditions: protein: recombinant; tags: N-terminal GST; chain copies: 3; dsDNA, one strand shown
HSF1, sequence (Q00613 whole entry): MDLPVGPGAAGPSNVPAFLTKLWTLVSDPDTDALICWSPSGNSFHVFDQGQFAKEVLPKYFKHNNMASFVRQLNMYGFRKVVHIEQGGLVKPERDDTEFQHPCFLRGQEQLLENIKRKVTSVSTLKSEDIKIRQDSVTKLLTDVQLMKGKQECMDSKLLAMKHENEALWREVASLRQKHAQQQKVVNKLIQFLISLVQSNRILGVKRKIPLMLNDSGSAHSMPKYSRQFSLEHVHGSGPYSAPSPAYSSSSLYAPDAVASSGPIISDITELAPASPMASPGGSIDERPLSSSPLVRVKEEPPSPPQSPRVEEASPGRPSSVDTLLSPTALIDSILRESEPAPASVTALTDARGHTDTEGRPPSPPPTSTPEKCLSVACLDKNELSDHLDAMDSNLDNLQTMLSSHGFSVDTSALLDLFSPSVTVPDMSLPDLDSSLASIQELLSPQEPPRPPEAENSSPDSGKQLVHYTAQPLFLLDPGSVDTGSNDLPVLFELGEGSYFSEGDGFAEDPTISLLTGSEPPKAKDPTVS
Summary of the method: as §1

[4] = target: T2, SPIC (Homo sapiens, UniProt Q8N5J4 1-248); conditions: protein: recombinant; tags: N-terminal GST; dsDNA, one strand shown
T2 sequence: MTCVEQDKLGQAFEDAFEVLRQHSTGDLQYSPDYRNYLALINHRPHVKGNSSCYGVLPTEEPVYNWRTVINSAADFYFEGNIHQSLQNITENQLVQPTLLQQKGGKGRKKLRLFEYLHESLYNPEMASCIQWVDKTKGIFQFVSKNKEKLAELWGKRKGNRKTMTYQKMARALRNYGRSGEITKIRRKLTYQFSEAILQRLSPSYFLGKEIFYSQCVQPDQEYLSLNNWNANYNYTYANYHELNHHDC
Summary of the method: as §1

[5] = target: ELF4 (Homo sapiens, UniProt Q99607 1-663); conditions: protein: recombinant; tags: N-terminal GST; dsDNA, one strand shown
ELF4, sequence (Q99607 whole entry): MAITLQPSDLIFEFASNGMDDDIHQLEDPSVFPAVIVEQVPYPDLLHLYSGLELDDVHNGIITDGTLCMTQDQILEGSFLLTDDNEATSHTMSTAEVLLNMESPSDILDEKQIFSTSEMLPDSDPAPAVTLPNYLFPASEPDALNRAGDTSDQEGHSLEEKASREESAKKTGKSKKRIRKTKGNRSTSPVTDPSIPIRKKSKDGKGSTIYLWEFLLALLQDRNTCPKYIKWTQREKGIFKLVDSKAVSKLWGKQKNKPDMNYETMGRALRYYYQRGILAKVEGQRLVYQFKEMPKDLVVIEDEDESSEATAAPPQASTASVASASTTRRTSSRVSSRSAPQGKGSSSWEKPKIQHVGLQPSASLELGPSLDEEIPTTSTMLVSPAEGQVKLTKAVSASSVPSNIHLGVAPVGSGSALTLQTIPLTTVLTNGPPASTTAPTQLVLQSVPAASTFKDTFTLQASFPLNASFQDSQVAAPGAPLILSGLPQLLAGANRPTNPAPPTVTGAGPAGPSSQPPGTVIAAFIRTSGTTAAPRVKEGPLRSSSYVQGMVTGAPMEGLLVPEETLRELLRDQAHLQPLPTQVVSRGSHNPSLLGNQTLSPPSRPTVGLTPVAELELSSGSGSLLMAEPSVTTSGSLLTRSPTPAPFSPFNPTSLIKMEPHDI
Summary of the method: as §1

[6] = target: T3, ELK4 (Homo sapiens, UniProt P28324-2 1-405); conditions: protein: recombinant; tags: N-terminal GST; dsDNA, one strand shown
T3 sequence: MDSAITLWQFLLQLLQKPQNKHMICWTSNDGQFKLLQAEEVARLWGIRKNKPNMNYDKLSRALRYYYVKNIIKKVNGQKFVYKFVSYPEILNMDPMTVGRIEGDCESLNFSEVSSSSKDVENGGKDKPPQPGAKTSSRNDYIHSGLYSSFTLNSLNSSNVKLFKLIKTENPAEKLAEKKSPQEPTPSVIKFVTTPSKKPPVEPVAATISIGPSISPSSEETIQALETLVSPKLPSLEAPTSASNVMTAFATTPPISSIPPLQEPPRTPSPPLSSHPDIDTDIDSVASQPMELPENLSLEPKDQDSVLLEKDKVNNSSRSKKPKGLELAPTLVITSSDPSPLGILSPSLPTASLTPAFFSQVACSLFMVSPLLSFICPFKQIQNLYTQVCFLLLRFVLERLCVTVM
Summary of the method: as §1

[7] = target: T4, ETV2 (Homo sapiens, UniProt O00321 1-342); conditions: protein: recombinant; tags: N-terminal GST; dsDNA, one strand shown
T4 sequence: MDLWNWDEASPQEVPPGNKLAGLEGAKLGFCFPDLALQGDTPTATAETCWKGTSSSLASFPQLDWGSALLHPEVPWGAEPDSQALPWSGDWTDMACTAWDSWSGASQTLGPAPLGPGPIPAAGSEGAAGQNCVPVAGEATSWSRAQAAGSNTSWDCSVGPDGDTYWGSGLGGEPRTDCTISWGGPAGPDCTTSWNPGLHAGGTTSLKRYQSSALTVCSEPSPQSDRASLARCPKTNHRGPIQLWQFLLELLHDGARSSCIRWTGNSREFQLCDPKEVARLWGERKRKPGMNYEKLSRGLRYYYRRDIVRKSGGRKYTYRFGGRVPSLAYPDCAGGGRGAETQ
Summary of the method: as §1

[8] = target: T5, ELF3 (Homo sapiens, UniProt P78545 1-371); conditions: protein: recombinant; tags: N-terminal GST; dsDNA, one strand shown
T5 sequence: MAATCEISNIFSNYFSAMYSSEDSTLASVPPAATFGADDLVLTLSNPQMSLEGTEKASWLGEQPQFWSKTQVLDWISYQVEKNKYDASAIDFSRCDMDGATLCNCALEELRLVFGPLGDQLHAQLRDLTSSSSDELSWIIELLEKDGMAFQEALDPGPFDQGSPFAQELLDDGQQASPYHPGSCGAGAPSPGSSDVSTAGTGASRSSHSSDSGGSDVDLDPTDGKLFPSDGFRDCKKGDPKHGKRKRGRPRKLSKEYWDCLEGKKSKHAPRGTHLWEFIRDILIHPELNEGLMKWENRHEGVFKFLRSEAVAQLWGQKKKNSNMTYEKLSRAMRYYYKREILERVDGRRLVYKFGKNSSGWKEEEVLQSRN
Summary of the method: as §1

[9] = target: CRX (Homo sapiens, UniProt O43186 1-299); conditions: protein: recombinant; tags: N-terminal GST; dsDNA, one strand shown
CRX, sequence (O43186 whole entry): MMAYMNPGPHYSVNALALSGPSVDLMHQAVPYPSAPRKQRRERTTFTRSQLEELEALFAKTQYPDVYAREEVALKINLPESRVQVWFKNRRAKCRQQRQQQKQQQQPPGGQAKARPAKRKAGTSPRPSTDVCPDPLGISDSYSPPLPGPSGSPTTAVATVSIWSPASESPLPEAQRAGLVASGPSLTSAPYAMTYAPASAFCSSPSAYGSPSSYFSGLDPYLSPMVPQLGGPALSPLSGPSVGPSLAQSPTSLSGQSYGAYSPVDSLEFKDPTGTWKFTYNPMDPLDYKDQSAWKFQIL
Summary of the method: as §1

[10] = target: ETV1 (Homo sapiens, UniProt P50549 1-477); conditions: protein: recombinant; tags: N-terminal GST; dsDNA, one strand shown
ETV1, sequence (P50549 whole entry): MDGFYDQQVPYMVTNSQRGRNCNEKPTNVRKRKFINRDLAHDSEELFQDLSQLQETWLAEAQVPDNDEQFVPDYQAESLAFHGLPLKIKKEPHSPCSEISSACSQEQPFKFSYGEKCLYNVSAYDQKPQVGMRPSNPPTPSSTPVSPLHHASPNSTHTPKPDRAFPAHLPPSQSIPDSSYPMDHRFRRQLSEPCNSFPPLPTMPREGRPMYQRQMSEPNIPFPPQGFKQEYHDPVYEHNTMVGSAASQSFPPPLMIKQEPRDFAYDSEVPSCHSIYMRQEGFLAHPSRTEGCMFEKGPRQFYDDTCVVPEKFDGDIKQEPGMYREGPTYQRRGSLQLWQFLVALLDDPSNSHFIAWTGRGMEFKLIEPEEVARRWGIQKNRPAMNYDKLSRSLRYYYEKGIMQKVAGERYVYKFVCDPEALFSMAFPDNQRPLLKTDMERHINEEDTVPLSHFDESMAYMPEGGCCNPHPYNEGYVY
Summary of the method: as §1

CCTCTT
binding signal [1]: 1.58 fold enrichment (6-mer frequency, TF over GST control)
binding signal [2]: 1.68 fold enrichment (6-mer frequency, TF over GST control)
binding signal [3]: 1.4 fold enrichment (6-mer frequency, TF over GST control)
binding signal [4]: 1.52 fold enrichment (6-mer frequency, TF over GST control)
binding signal [5]: 1.56 fold enrichment (6-mer frequency, TF over GST control)
binding signal [6]: 1.56 fold enrichment (6-mer frequency, TF over GST control)
binding signal [7]: 1.75 fold enrichment (6-mer frequency, TF over GST control)
binding signal [8]: 1.32 fold enrichment (6-mer frequency, TF over GST control)
binding signal [9]: 1.81 fold enrichment (6-mer frequency, TF over GST control)
binding signal [10]: 1.55 fold enrichment (6-mer frequency, TF over GST control)
